Source: PubChem BioAssay (Tox21)
“And” between values parts separate entries of the source, which are not always exact repeats. Equal entries are not always repeated. More than one record can exist for a structure, and the calls need not agree. The source made the active and inactive calls. Entries that show only a call come without a potency. Unless noted, calls come from the whole dose curve; as a rule, active = well fitted curve in the direction sought with a large enough effect in the repeat runs; inconclusive = weak or mixed curves; inactive = no such curve, though single readings can be large; an effect the other way counts as inactive or inconclusive.

Columns and labels:
[1] = qHTS assay to identify small molecule antagonists of the glucocorticoid receptor (GR) signaling pathway - cell viability counter screen (AID 720693); note: nearly all actives have a fitted effect of over 55% in size; note: potency is the fitted concentration of half-maximal effect
[2] = qHTS assay for identifying genotoxic compounds that show differential cytotoxicity against isogenic chicken DT40 cell lines with known DNA damage response pathways - wild type cell line (AID 743012); note: nearly all actives have a fitted effect of over 60% in size; note: potency is the fitted concentration of half-maximal effect
Procedure, shortened: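 Cytotoxicity in repair-proficient parental chicken DT40 cells serves as the comparator for Rad54/Ku70- and Rev3-deficient lines. Cells were exposed to compounds for 40 h at 37 C/5% CO2, and ATP-based luminescence (CellTiter-Glo) measured viability.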

[3] = qHTS assay for identifying genotoxic compounds that show differential cytotoxicity against isogenic chicken DT40 cell lines with known DNA damage response pathways - Rev3 mutant cell line (AID 743014); note: nearly all actives have a fitted effect of over 55% in size; note: potency is the fitted concentration of half-maximal effect
[4] = qHTS assay for identifying genotoxic compounds that show differential cytotoxicity against isogenic chicken DT40 cell lines with known DNA damage response pathways - Rad54/Ku70 mutant cell line (AID 743015); note: nearly all actives have a fitted effect of over 60% in size; note: potency is the fitted concentration of half-maximal effect
[5] = qHTS assay to identify small molecule antagonists of the androgen receptor (AR) signaling pathway using the MDA cell line - cell viability counter screen (AID 743041; note: nearly all actives have a fitted effect of over 45% in size; note: potency is the fitted concentration of half-maximal effect)
Procedure, shortened: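 Compound exposure lasted 16 h at 37C in MDA-kb2 AR-luc cells stimulated with R1881. Protease-based CellTiter-Fluor reagent was applied for the final 30 min and fluorescence measured.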

[6] = qHTS assay to identify small molecule antagonists of the thyroid receptor (TR) signaling pathway - cell viability counter screen (AID 743064); note: nearly all actives have a fitted effect of over 50% in size; note: potency is the fitted concentration of half-maximal effect
Procedure, shortened: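 In-well cytotoxicity read by CellTiter-Fluor (30 min, 37 C) following 23.5 h exposure of GH3 cells bearing a TRE-luciferase sensor. Compounds were added alongside 1 nM (final) T3 to drive TR transactivation.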

[7] = qHTS assay to identify small molecule antagonists of the thyroid receptor (TR) signaling pathway (AID 743065); note: nearly all actives have a fitted effect of over 55% in size; note: potency is the fitted concentration of half-maximal effect
Procedure, shortened: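 GH3.TRE-Luc rat pituitary cells (two TREs driving luciferase) were dosed with compound, then stimulated with 1 nM T3 (final) for 23.5 h at 37 C. ONE-Glo luminescence was the read-out, with CellTiter-Fluor fluorescence as the cytotoxicity counter-screen.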

[8] = system: thyroid hormone receptor (rat, GH3 cells); experiment: qHTS assay to identify small molecule agonists of the thyroid receptor (TR) signaling pathway (AID 743066; calls by dose curve)
[9] = qHTS assay to identify small molecule antagonists of the estrogen receptor alpha (ER-alpha) signaling pathway - cell viability counter screen (AID 743074; calls by dose curve; note: nearly all actives have a fitted effect of over 45% in size; note: potency is the fitted concentration of half-maximal effect)
[10] = target: Estrogen receptor (Homo sapiens) (UniProt P03372); experiment: qHTS assay to identify small molecule agonists of the estrogen receptor alpha (ER-alpha) signaling pathway (AID 743075; calls by dose curve; note: potency is the fitted concentration of half-maximal effect)
Estrogen receptor (Homo sapiens), sequence (P03372 whole entry, looked up): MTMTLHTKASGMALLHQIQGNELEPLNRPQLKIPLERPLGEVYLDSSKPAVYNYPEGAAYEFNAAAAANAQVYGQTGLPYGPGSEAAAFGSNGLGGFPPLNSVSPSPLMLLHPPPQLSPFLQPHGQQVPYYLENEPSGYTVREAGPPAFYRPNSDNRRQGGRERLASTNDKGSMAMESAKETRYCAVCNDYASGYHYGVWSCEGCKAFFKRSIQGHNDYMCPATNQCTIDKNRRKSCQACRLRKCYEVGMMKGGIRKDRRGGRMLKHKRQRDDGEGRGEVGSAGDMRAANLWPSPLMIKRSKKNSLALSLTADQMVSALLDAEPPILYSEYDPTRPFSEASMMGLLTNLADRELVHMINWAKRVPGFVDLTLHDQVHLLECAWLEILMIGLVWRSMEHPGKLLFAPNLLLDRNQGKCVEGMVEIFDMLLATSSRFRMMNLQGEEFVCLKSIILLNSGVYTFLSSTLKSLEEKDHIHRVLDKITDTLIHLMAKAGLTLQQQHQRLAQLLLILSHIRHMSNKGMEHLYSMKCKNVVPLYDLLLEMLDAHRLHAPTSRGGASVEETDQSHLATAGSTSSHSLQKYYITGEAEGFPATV

[11] = target: Estrogen receptor (Homo sapiens) (UniProt P03372); experiment: qHTS assay to identify small molecule agonists of the estrogen receptor alpha (ER-alpha) signaling pathway using the BG1 cell line (AID 743079); conditions: BG1Luc4E2 cells, ERE-luciferase agonist, 22 h; activation: at 70.3 µM (top of the series) unless noted; note: nearly all actives have a fitted effect of over 20% in size; note: potency is the fitted concentration of half-maximal effect
[12] = qHTS assay to identify small molecule antagonists of the estrogen receptor alpha (ER-alpha) signaling pathway using the BG1 cell line (AID 743080; calls by dose curve;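 note: BG1 cells stimulated with 17beta-estradiol alongside compound; nearly all actives have a fitted effect of over 25% in size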; note: potency is the fitted concentration of half-maximal effect)
Procedure, shortened: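 Endogenous full-length ER-alpha in BG1-Luc-4E2 cells drives a stably integrated 4×ERE luciferase gene; compounds were tested against 17beta-estradiol over 21.5 h, with luminescence and multiplexed viability fluorescence recorded.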

[13] = qHTS assay to identify small molecule antagonists of the estrogen receptor alpha (ER-alpha) signaling pathway using the BG1 cell line - cell viability counter screen (AID 743081);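 note: compound given together with 17beta-estradiol as the ER stimulus; nearly all actives have a fitted effect of over 45% in size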; note: potency is the fitted concentration of half-maximal effect
[14] = qHTS assay to identify small molecule antagonists of the androgen receptor (AR) signaling pathway - cell viability counter screen (AID 743033; note: nearly all actives have a fitted effect of over 45% in size; note: potency is the fitted concentration of half-maximal effect)
Aromatase (Homo sapiens) = Aromatase (Homo sapiens) (UniProt P11511); experiment: qHTS assay to identify aromatase inhibitors (AID 743083); note: nearly all actives have a fitted effect of over 55% in size; note: potency is the fitted concentration of half-maximal effect
Aromatase (Homo sapiens), sequence (P11511 whole entry, looked up): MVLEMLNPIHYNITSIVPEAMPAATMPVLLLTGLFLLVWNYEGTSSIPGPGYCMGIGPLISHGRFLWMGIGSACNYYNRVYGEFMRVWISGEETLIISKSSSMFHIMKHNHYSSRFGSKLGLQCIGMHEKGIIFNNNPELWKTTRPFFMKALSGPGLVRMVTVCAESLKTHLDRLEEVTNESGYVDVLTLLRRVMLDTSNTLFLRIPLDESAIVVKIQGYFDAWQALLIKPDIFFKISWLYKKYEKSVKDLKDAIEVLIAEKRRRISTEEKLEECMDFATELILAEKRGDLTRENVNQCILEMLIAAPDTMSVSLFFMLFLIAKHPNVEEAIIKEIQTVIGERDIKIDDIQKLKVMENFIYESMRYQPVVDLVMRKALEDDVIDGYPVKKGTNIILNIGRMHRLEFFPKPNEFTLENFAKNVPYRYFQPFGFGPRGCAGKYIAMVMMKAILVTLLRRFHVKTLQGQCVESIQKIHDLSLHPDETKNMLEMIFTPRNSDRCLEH

[15] = target: Estrogen receptor (Homo sapiens) (UniProt P03372); experiment: qHTS assay to identify small molecule antagonists of the estrogen receptor alpha (ER-alpha) signaling pathway (AID 743069; active = well fitted curve in the direction sought with a large enough effect in the signal ratio in the repeat runs, not every such curve was filed as active; inconclusive = weak or mixed curves, or effect the other way; inactive = no such curve, though single readings can be large or run the other way; the % refers to the signal ratio)
Procedure, shortened: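 In this cell-based reporter format, GripTite HEK293 cells harbouring ER-alpha-UAS-bla were grown overnight with 2% charcoal-stripped FBS, dosed with DMSO-dissolved compounds, then challenged with 17beta-estradiol. After 18 hr at 37C, beta-lactamase activity was detected by FRET fluorescence.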

Row | Compound | Potency [1] | Potency [2] | Potency [3] | Potency [4] | Potency [5] | Potency [6] | Potency [7] | Potency [8] | Potency [9] | Potency [10] | Potency [11] | Potency [12] | Potency [13] | Potency [14] | Potency (Aromatase (Homo sapiens)) | Potency [15]
1 | OC(c1ccc(Cl)cc1)(c1cncnc1)c1ccccc1Cl (centres undefined) | inactive | 10.9 µM (active) | 35 µM (active) and 6.86 µM (active) | 49.4 µM (active) and 6.11 µM (active) | inactive | inactive | 61.1 µM (active) | inactive | inactive | 17.7 µM [activator] (active) and 61.6 µM [inconclusive] (active) | 9.69 µM (active) | inactive | inactive |  |  | 
2 | Oc1ccc(Cl)cc1Cl | inactive | inactive | inactive | inactive | inactive | inactive | inactive | inactive |  | inactive | inactive | inactive | inactive | inactive | inactive | 
3 | CCCCC(C#N)(Cn1cncn1)c1ccc(Cl)cc1 (centres undefined) | inactive | 61.1 µM (active) | 60.9 µM (active) and 19.3 µM (active) | 60.9 µM (active) | inactive | inactive |  | inactive | inactive | inactive | inactive | 30.5 µM (active) and 61.1 µM (active) | inactive | inactive | 4.84 µM (active) and 3.86 µM (active) | 
4 | CC[n+]1c(-c2ccccc2)c2cc(N)ccc2c2ccc(N)cc21 | 16.9 µM (active) and 19 µM (active) and 13.7 µM (active) | 211 nM (active) and 531 nM (active) and 171 nM (active) |  | 298 nM (active) and 750 nM (active) and 85.9 nM (active) | 13.3 µM (active) and 26.6 µM (active) and 30.5 µM (active) | inactive and 54.2 µM (active) | 23.7 µM (active) and 27.2 µM (active) | inactive | inactive | 4.25 µM [inconclusive] (active) and 19 µM [inconclusive] (active) and 5.47 µM [inconclusive] (active) | inactive | inactive | 54.2 µM (active) | 12 µM (active) and 4.88 µM (active) | 18.8 µM (active) and 26.6 µM (active) and 12.1 µM (active) | 
5 | CCCCCCCCCC(CC)c1ccc(S(=O)(=O)O)cc1 (centres undefined) |  | inactive and 18.8 µM (active) |  | inactive and 30.6 µM (active) and 47.2 µM (active) | inactive |  |  | inactive | inactive and 43.6 µM (active) |  |  |  | inactive | inactive |  | 
6 | CC(C)CON=O | inactive | inactive |  | inactive | inactive | inactive |  |  | inactive | inactive | inactive | inactive | inactive | inactive | inactive | inactive
7 | C[C@]12CCC(=O)C=C1CC[C@@H]1[C@@H]2CC[C@@]2(C)[C@H]1CC[C@]2(C)O | 15.5 µM (active) | 29.8 µM (active) and 26.6 µM (active) and 21.7 µM (active) |  | 29.8 µM (active) and 26.6 µM (active) and 26.7 µM (active) | inactive | inactive and 61.4 µM (active) | 10.6 µM (active) and 24.5 µM (active) | inactive | inactive | 2.13 µM [inconclusive] (active) and 4.25 µM [inconclusive] (active) and 1.39 µM [inconclusive] (active) | 376 nM (active) and 106 nM (active) and 179 nM (active) | inactive | inactive | inactive | inactive | 
